Experimental data taken from PubChem BioAssay (NCI).
About 79,000 compounds went through this panel and 15% of them were active in at least one assay; those are over-represented in the sample as a whole. The source made the active and inactive calls. No stated cut-off is given here; in the data, active means growth inhibition above about 70%; inactive means the rest.

Assays:
[1] = NCI Yeast Anticancer Drug Screen. Data for the rad52 strain (AID 147);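 further: 0% = growth of vehicle-treated control cultures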; conditions: S. cerevisiae rad52 mutant growth inhibition, hits give high values
Method in brief: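 DNA repair-defective yeast; compound exposure; growth scored against vehicle controls.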

[2] = NCI Yeast Anticancer Drug Screen. Data for the wt1 strain (AID 149);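 further: 0% = growth of vehicle-treated wt1 cultures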; conditions: S. cerevisiae wt1 strain (SPY 50644) growth inhibition, hits give high values
Method in brief: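 Readout: yeast growth inhibition, normalised to vehicle controls, in the wt1 strain exposed to test compounds.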

[3] = NCI Yeast Anticancer Drug Screen. Data for the rad50EPP+ strain (AID 151);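 further: 0% = growth of vehicle-treated control cultures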; conditions: S. cerevisiae rad50 mutant strain, hits give high values
Method in brief: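 rad50EPP+ yeast treated with test compounds. Readout: growth vs vehicle control.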

[4] = NCI Yeast Anticancer Drug Screen. Data for the mgt1 strain (AID 153); conditions: S. cerevisiae mgt1 mutant growth inhibition, hits give high values
Method in brief: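 Growth inhibition relative to vehicle controls was scored for the mgt1 yeast strain after compound exposure.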

[5] = NCI Yeast Anticancer Drug Screen. Data for the rad50 strain (AID 155);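 further: 0% = growth of vehicle-only cultures of the same strain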; conditions: S. cerevisiae rad50 strain growth inhibition, hits give high values
Method in brief: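 Compounds were tested on a yeast strain with an engineered DNA damage repair alteration; the reported value is growth inhibition normalised to vehicle treatment.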

[6] = NCI Yeast Anticancer Drug Screen. Data for the mec2-1 strain (AID 157); conditions: S. cerevisiae mec2-1 strain, hits give high values
Method in brief: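 Growth inhibition is read against vehicle-treated controls after compound exposure of the mec2-1 yeast strain, which is defective in DNA damage repair or cell cycle control.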

[7] = NCI Yeast Anticancer Drug Screen. Data for the rad14 strain (AID 159);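 further: 0% = growth of vehicle-treated control cultures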; conditions: S. cerevisiae rad14 strain growth inhibition, hits give high values
Method in brief: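 Compound-treated yeast with a defined DNA-repair lesion; growth inhibition normalised to vehicle-treated cultures.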

[8] = NCI Yeast Anticancer Drug Screen. Data for the sgs1 mgt1 strain (AID 161);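 further: 0% = growth of cultures given vehicle only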; conditions: S. cerevisiae sgs1 mgt1 strain, hits give high values
Method in brief: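 This yeast growth screen uses a strain with defined DNA-repair lesions; compound-treated growth is compared with vehicle-treated growth.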

[9] = NCI Yeast Anticancer Drug Screen. Data for the CLN2oe strain (AID 163);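 further: 0% = growth of vehicle-only control cultures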; conditions: S. cerevisiae CLN2oe strain, hits give high values
Method in brief: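 Compound-treated yeast; growth vs vehicle ctrl = % inhibition. Genetically altered strain (cell-cycle control).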

[10] = NCI Yeast Anticancer Drug Screen. Data for the cln2 rad14 strain (AID 165);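 further: 0% = growth equal to vehicle treated cultures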; conditions: S. cerevisiae cln2 rad14 strain, hits give high values
Method in brief: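 Growth inhibition, relative to vehicle-treated controls, is the read-out. The test organism is a yeast strain with defined genetic alterations, cln2 rad14.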

[11] = NCI Yeast Anticancer Drug Screen. Data for the bub3 strain (AID 167); conditions: S. cerevisiae bub3 mutant strain, hits give high values
Method in brief: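 Growth of a checkpoint-deficient yeast mutant is measured after compound exposure. Values represent inhibition relative to vehicle.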

[12] = NCI Yeast Anticancer Drug Screen. Data for the wt2 strain (AID 169);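 further: 0% = growth of vehicle-treated yeast cultures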; conditions: S. cerevisiae wt2 strain growth inhibition, hits give high values
Method in brief: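 Compound exposure of yeast; growth compared with vehicle controls; inhibition reported.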

[13] = NCI Yeast Anticancer Drug Screen. Data for the mlh1 strain (AID 171);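 further: 0% = growth of vehicle-treated control cultures of the same strain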; conditions: S. cerevisiae mlh1 strain growth inhibition, hits give high values
Method in brief: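 Compounds are applied to a genetically altered yeast strain, and its growth is compared with that of vehicle-treated cultures to give percent inhibition.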

[14] = NCI Yeast Anticancer Drug Screen. Data for the sgs1 strain (AID 173);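 further: 0% = growth of vehicle-only control cultures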; conditions: S. cerevisiae sgs1 mutant, hits give high values
Method in brief: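 Compounds applied to genetically altered yeast; growth compared with vehicle-treated cultures to give % inhibition.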

[15] = NCI Yeast Anticancer Drug Screen. Data for the mlh1 rad18 strain (AID 175); conditions: S. cerevisiae mlh1 rad18 strain growth inhibition, hits give high values
Method in brief: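 Cells of a genetically altered yeast strain, deficient in DNA damage repair, were treated with compound. Their growth was then compared with that of vehicle-treated cultures to give inhibition.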

[16] = NCI Yeast Anticancer Drug Screen. Data for the rad18 strain (AID 177); conditions: S. cerevisiae rad18 mutant growth inhibition, hits give high values
Method in brief: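 Compounds are applied to a repair-deficient yeast strain, and growth is compared with that of vehicle-treated cultures to give percent inhibition.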

[17] = at 5.0 µM (retest, dose inferred, filed as 0.5)
[18] = at 50.0 µM (retest, dose inferred, filed as 5.0)

Measured: growth inhibition

CCOc1c(N=Nc2ccccc2OC)c(C)nn1C(=S)S
active: [1]; at 100.0 µM 79% | [3]; at 100.0 µM 79% | [4]; at 100.0 µM 74% | [5]; at 50.0 µM 98.5% | [6]; at 50.0 µM 97.8% | [7]; at 100.0 µM 78% | [8]; at 50.0 µM 97.7% | [10]; at 50.0 µM 98% | [11]; at 50.0 µM 98% | [12]; at 100.0 µM 75% | [14]; at 100.0 µM 86% | [15]; at 50.0 µM 98.3% | [16]; at 100.0 µM 70%
inactive: [1]; at 1.2 µM 0% | [1]; at 3.7 µM 3% | [1]; at 11.0 µM 11% | [1]; at 33.0 µM 39% | [2]; at 1.2 µM -1% | [2]; at 3.7 µM 1% | [2]; at 11.0 µM 4% | [2]; at 33.0 µM 17% | [2]; at 100.0 µM 52% | [3]; at 1.2 µM 2% | [3]; at 3.7 µM 14% | [3]; at 11.0 µM 26% | [3]; at 33.0 µM 54% | [4]; at 1.2 µM -2% | [4]; at 3.7 µM 1% | [4]; at 11.0 µM 3% | [4]; at 33.0 µM 18% | [5]; at 1.2 µM -1% | [5]; at 3.7 µM -1% | [5]; [17] -2% | [5]; at 11.0 µM 8% | [5]; at 33.0 µM 22% | [5]; [18] 36% | [5]; at 100.0 µM 65% | [6]; at 1.2 µM -1% | [6]; at 3.7 µM 0% | [6]; [17] -7% | [6]; at 11.0 µM 2% | [6]; at 33.0 µM 19% | [6]; [18] 4% | [6]; at 100.0 µM 60% | [7]; at 1.2 µM 4% | [7]; at 3.7 µM -1% | [7]; at 11.0 µM 4% | [7]; at 33.0 µM 4% | [8]; [17] 4% | [8]; [18] 49% | [9]; at 1.2 µM -6% | [9]; at 3.7 µM 0% | [9]; at 11.0 µM -3% | [9]; at 33.0 µM 7% | [9]; at 100.0 µM 59% | [10]; [17] -45% | [10]; [18] 4% | [11]; at 1.2 µM -7% | [11]; at 3.7 µM -1% | [11]; [17] -25% | [11]; at 11.0 µM 15% | [11]; at 33.0 µM 34% | [11]; [18] 50% | [11]; at 100.0 µM 67% | [12]; at 1.2 µM 0% | [12]; at 3.7 µM 3% | [12]; at 11.0 µM 10% | [12]; at 33.0 µM 32% | [13]; at 1.2 µM -3% | [13]; at 3.7 µM 0% | [13]; at 11.0 µM 4% | [13]; at 33.0 µM 4% | [13]; at 100.0 µM 65% | [14]; at 1.2 µM -1% | [14]; at 3.7 µM 3% | [14]; at 11.0 µM 14% | [14]; at 33.0 µM 45% | [15]; [17] -30% | [15]; [18] 56% | [16]; at 1.2 µM -11% | [16]; at 3.7 µM -3% | [16]; at 11.0 µM 4% | [16]; at 33.0 µM 32%

O=C1c2ccccc2C(=O)c2cc(CCl)ccc21
inactive: [1]; at 1.2 µM 4% | [1]; at 3.7 µM 12% | [1]; at 11.0 µM 17% | [1]; at 33.0 µM 21% | [1]; at 100.0 µM 20% | [2]; at 1.2 µM 1% | [2]; at 3.7 µM 6% | [2]; at 11.0 µM 3% | [2]; at 33.0 µM 7% | [2]; at 100.0 µM 10% | [3]; at 1.2 µM 27% | [3]; at 3.7 µM 47% | [3]; at 11.0 µM 64% | [3]; at 33.0 µM 69% | [3]; at 100.0 µM 68% | [4]; at 1.2 µM -1% | [4]; at 3.7 µM 2% | [4]; at 11.0 µM 7% | [4]; at 33.0 µM 10% | [4]; at 100.0 µM 12% | [5]; at 1.2 µM 2% | [5]; at 3.7 µM 6% | [5]; [17] 20% | [5]; at 11.0 µM 12% | [5]; at 33.0 µM 13% | [5]; [18] 32% | [5]; at 50.0 µM 25% | [5]; at 100.0 µM 14% | [6]; at 1.2 µM 2% | [6]; at 3.7 µM 7% | [6]; [17] 12% | [6]; at 11.0 µM 17% | [6]; at 33.0 µM 20% | [6]; [18] 38% | [6]; at 50.0 µM 24.4% | [6]; at 100.0 µM 16% | [7]; at 1.2 µM 2% | [7]; at 3.7 µM 4% | [7]; at 11.0 µM 7% | [7]; at 33.0 µM 8% | [7]; at 100.0 µM 13% | [8]; [17] 15% | [8]; [18] 30% | [8]; at 50.0 µM 46.2% | [9]; at 1.2 µM -1% | [9]; at 3.7 µM -5% | [9]; at 11.0 µM 8% | [9]; at 33.0 µM 5% | [9]; at 100.0 µM 2% | [10]; [17] 4% | [10]; [18] 18% | [10]; at 50.0 µM 28% | [11]; at 1.2 µM 5% | [11]; at 3.7 µM 11% | [11]; [17] 39% | [11]; at 11.0 µM 19% | [11]; at 33.0 µM 25% | [11]; [18] 56% | [11]; at 50.0 µM 58.8% | [11]; at 100.0 µM 22% | [12]; at 1.2 µM 3% | [12]; at 3.7 µM 7% | [12]; at 11.0 µM 8% | [12]; at 33.0 µM 12% | [12]; at 100.0 µM 12% | [13]; at 1.2 µM 3% | [13]; at 3.7 µM 3% | [13]; at 11.0 µM 6% | [13]; at 33.0 µM 9% | [13]; at 100.0 µM 10% | [14]; at 1.2 µM 2% | [14]; at 3.7 µM 2% | [14]; at 11.0 µM 7% | [14]; at 33.0 µM 11% | [14]; at 100.0 µM 14% | [15]; [17] 29% | [15]; [18] 51% | [15]; at 50.0 µM 31.2% | [16]; at 1.2 µM 9% | [16]; at 3.7 µM 22% | [16]; at 11.0 µM 39% | [16]; at 33.0 µM 46% | [16]; at 100.0 µM 53%
